Measured values: PubChem BioAssay (NCATS)
Inconclusive results are not listed. The source made the active and inactive calls. Unless noted, calls follow the shape of the full dose curve.

Key:
[1] = qHTS for Inhibitors of the Functional Ribonucleoprotein Complex (vRNP) of Lassa (LASV) Arenavirus: LASV Primary Screen - GLuc reporter signal (AID 1347082; calls by dose curve; tested in HEK293 reporter line; also: nearly all actives have a fitted effect of over 60% in size)
[2] = qHTS for Inhibitors of the Functional Ribonucleoprotein Complex (vRNP) of Lassa (LASV) Arenavirus: Viability assay - alamar blue signal for LASV Primary Screen (AID 1347083; calls by dose curve; tested in HEK293 reporter line; also: nearly all actives have a fitted effect of over 80% in size)
[3] = qHTS for Inhibitors of the Functional Ribonucleoprotein Complex (vRNP) of Lymphocytic Choriomeningitis Arenaviruses (LCMV): Viability assay - alamar blue signal for LCMV Primary Screen (AID 1347085; calls by dose curve; tested in HEK293 reporter line; also: nearly all actives have a fitted effect of over 80% in size)
[4] = molecular target: Nucleoprotein (Lymphocytic choriomeningitis virus (strain Armstrong)) (UniProt P09992); assay: qHTS for Inhibitors of the Functional Ribonucleoprotein Complex (vRNP) of Lymphocytic Choriomeningitis Arenaviruses (LCMV): LCMV Primary Screen - GLuc reporter signal (AID 1347086); also: nearly all actives have a fitted effect of over 70% in size
Nucleoprotein (Lymphocytic choriomeningitis virus (strain Armstrong)), sequence (P09992 whole entry, looked up): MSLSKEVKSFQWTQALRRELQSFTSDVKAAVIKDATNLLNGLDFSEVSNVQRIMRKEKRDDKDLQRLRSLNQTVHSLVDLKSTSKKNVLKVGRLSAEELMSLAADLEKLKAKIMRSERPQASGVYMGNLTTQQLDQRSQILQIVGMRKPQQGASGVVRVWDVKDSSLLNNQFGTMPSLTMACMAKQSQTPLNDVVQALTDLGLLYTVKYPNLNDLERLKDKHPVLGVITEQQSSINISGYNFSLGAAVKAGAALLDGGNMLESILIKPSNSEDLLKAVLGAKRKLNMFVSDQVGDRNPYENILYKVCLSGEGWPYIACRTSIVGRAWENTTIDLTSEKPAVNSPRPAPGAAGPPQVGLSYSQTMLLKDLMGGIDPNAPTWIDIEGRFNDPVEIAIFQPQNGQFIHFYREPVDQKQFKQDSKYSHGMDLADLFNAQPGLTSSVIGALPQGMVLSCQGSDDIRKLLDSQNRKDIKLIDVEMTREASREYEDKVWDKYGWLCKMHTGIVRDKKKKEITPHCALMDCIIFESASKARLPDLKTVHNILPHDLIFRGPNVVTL
% is scaled to controls: 0 for no effect and ±100 for the full control effect.
Also: series mostly up to about 57 µM.

O=C(/C=C/c1ccc(O)cc1)OCc1occc(=O)c1O[C@@H]1OC(CO)[C@@H](O)[C@H](O)[C@@H]1O (stereo partly specified)
inactive: Potency [1] | Potency [2] | Potency [3] | Potency [4]

COc1cccc(OC)c1C(=O)O
inactive: Potency [1] | Potency [2] | Potency [3] | Potency [4]

CCNC(=O)CCCC=CC[C@@H]1[C@H](C=CC(O)CCc2ccccc2)[C@@H](O)C[C@@H]1O (stereo partly specified)
inactive: Potency [1] | Potency [2] | Potency [3] | Potency [4]

C=C[C@]1(C)C=C2C(=O)[C@@]3(O)OC(=O)[C@@]4(CCCC(C)(C)[C@H]34)[C@@]2(O)CC1
inactive: Potency [1] | Potency [2] | Potency [3] | Potency [4]

O=C1CCCCCCCCCCCCCCCO1
inactive: Potency [1] | Potency [2] | Potency [3] | Potency [4]

C[C@@H]1CCN(C(=O)CC#N)C[C@H]1N(C)c1ncnc2[nH]ccc12
inactive: Potency [1] | Potency [2] | Potency [3] | Potency [4]

CCCC/C=C/CCCCO
inactive: Potency [1] | Potency [2] | Potency [3] | Potency [4]

C=C(C)C1CCC(C)(O)CC1 (stereo unspecified)
inactive: Potency [1] | Potency [2] | Potency [3] | Potency [4]

CC1=CC(=O)C2=C(C)C[C@@H]3OC(=O)[C@@H](C)[C@H]3C=C12
inactive: Potency [1] | Potency [2] | Potency [3] | Potency [4]

C=C(C)C1Cc2cc3ccc(=O)oc3cc2O1 (stereo unspecified)
inactive: Potency [1] | Potency [2] | Potency [3] | Potency [4]

CCCCCCCCC1CCC(=O)O1 (stereo unspecified)
inactive: Potency [1] | Potency [2] | Potency [3] | Potency [4]

CCCCCCCCCCCCCCCCCC(=O)NCC(COP(=O)([O-])OCC[N+](C)(C)C)OCC (stereo unspecified)
inactive: Potency [1] | Potency [2] | Potency [3] | Potency [4]

O=C(O)c1cc(N(Cc2ccccc2O)Cc2ccccc2O)ccc1O
inactive: Potency [1] | Potency [2] | Potency [3] | Potency [4]

CCCCC/C=C\C/C=C\C/C=C\C=C\C(O)CCCC(=O)O (stereo unspecified)
inactive: activity change, negative = inhibition [1] -8.78% [at 0.757 µM] | activity change, negative = reduced viability [2] 7.65% [at 0.757 µM] | activity change, negative = lower viability [3] 16.2% [at 0.757 µM] | activity change, negative = inhibition [4] -6.07% [at 0.757 µM]

CCCCCCCCCCCC
inactive: Potency [1] | Potency [2] | Potency [3] | Potency [4]

CC[C@@H](O)C[C@H]1CCC[C@@]2(C[C@@H]3OC(=O)/C=C/[C@@](C)(O)[C@@H](O)[C@H](C)[C@@H](O)[C@H](OC4CCC(N(C)C)C(C)O4)[C@@H](O)[C@](C)(O)CCCCC/C=C/[C@@H]4CC(C)(C)O[C@@]4(O)C[C@H](O2)[C@H]3C)O1 (stereo partly specified)
inactive: Potency [1] | Potency [2] | Potency [3] | Potency [4]

CC(O)[C@H]1CC[C@H]2[C@@H]3CC[C@H]4C[C@@H](O)CC[C@]4(C)[C@H]3C(=O)C[C@]12C (stereo partly specified)
inactive: Potency [1] | Potency [2] | Potency [3] | Potency [4]

CC(C)CC(=O)O
inactive: Potency [1] | Potency [2] | Potency [3] | Potency [4]

CC1(C)C=Cc2c(c3c(c4c(=O)c(-c5ccc(O)cc5)coc24)OC(C)(C)CC3)O1
inactive: Potency [1] | Potency [2] | Potency [3] | Potency [4]

O=C1c2cc(CO)cc(O)c2C(=O)c2c(O[C@@H]3OC(CO)[C@@H](O)[C@@H](O)[C@@H]3O)cccc21 (stereo partly specified)
inactive: Potency [1] | Potency [2] | Potency [3] | Potency [4]

COC1=C(C)C(O)=C(C(=O)/C=C/c2ccccc2)C(=O)C1(C)C
inactive: Potency [1] | Potency [2] | Potency [3] | Potency [4]

COc1cc(C/C=C\c2ccccc2)c(OC)cc1O
inactive: Potency [1] | Potency [2] | Potency [3] | Potency [4]

C[C@@H](O)CCC[C@H](O)/C=C/[C@H]1[C@H](O)CC(=O)[C@@H]1C/C=C\CCCC(=O)O
inactive: activity change, negative = inhibition [1] -72.5% [at 5.82 µM] | activity change, negative = reduced viability [2] -134% [at 5.82 µM] | activity change, negative = lower viability [3] -144% [at 5.82 µM] | activity change, negative = inhibition [4] -73.7% [at 5.82 µM]

O=C(/C=C/c1ccccc1)OC/C=C/c1ccccc1
inactive: Potency [1] | Potency [2] | Potency [3] | Potency [4]

O=C(CCc1ccc(O)cc1)c1c(O)cc(O)cc1O[C@@H]1O[C@H](CO)[C@H](O)[C@H](O)[C@H]1O
inactive: Potency [1] | Potency [2] | Potency [3] | Potency [4]

Cc1cc(OCCCc2c(C(=O)O)n(Cc3cccnc3)c3c(-c4c(COc5ccc(N6CCN([S+](C)(=O)[O-])CC6)cc5)nn(C)c4C)cccc23)cc(C)c1Cl
inactive: Potency [1] | Potency [2] | Potency [3] | Potency [4]

C[C@@H]1O[C@@H](O[C@H]2[C@H](O)[C@@H](O)[C@H](Oc3c(-c4ccc(O)cc4)oc4cc(O)cc(O)c4c3=O)O[C@@H]2CO)[C@H](O)[C@H](O)[C@H]1O
inactive: Potency [1] | Potency [2] | Potency [3] | Potency [4]

CCCC(=O)C(C)=O
inactive: Potency [1] | Potency [2] | Potency [3] | Potency [4]

C[C@@H]1NC(=O)N[C@@H]1CCCCCC(=O)O
inactive: Potency [1] | Potency [2] | Potency [3] | Potency [4]

CCCCC/C=C\C/C=C\C[C@H](O)/C=C/C=C\CCCC(=O)O
inactive: activity change, negative = inhibition [1] 6.73% [at 0.757 µM] | activity change, negative = reduced viability [2] 15% [at 0.757 µM] | activity change, negative = lower viability [3] 7.12% [at 0.757 µM] | activity change, negative = inhibition [4] 11.5% [at 0.757 µM]

COc1cc(-c2cc(=O)c3c(O)cc(O)cc3o2)ccc1O
inactive: Potency [1] | Potency [2] | Potency [3] | Potency [4]

CO[C@H]1[C@@H]2C=CO[C@@H](O[C@H]3O[C@@H](CO)[C@H](O)[C@@H](O)[C@@H]3O)[C@@H]2[C@@]2(CO)O[C@@H]12
inactive: Potency [1] | Potency [2] | Potency [3] | Potency [4]

Oc1ccc(C=Cc2cc(O)cc(O)c2)cc1
inactive: Potency [1] | Potency [2] | Potency [3] | Potency [4]

C=C1C(=O)OC2C=C(CO)CCC=C(CO)CC(OC(=O)C(C)C)C12 (stereo unspecified)
inactive: Potency [1] | Potency [2] | Potency [3] | Potency [4]

O=c1cc(-c2ccccc2)c2c(O)cc(O)cc2o1
inactive: Potency [1] | Potency [2] | Potency [3] | Potency [4]

C=CC(C)(CCC=C(C)C)OC=O (stereo unspecified)
inactive: Potency [1] | Potency [2] | Potency [3] | Potency [4]

C/C(=C\COc1c2ccoc2cc2oc(=O)ccc12)CCC(O)C(C)(C)O (stereo unspecified)
inactive: Potency [1] | Potency [2] | Potency [3] | Potency [4]

O=C(OCC#CCSc1nnc(-c2cccc3ccccc23)o1)c1cc2ccccc2s1
inactive: Potency [1] | Potency [2] | Potency [3] | Potency [4]

CN1CCc2cc3c(cc2C1)OCO3
inactive: Potency [1] | Potency [2] | Potency [3] | Potency [4]

C=CCCC[C@@H]1OC(=O)CNC(=O)C([C@@H](C)CC)NC(=O)[C@@H]2CCCN2C(=O)C([C@@H](C)CC)OC(=O)[C@H](Cc2ccccc2)N(C)C(=O)[C@H](C(C)C)NC(=O)C1(C)C (stereo partly specified)
inactive: Potency [1] | Potency [2] | Potency [3] | Potency [4]

C=C(C)[C@]12C[C@@H](C)[C@@]34O[C@](Cc5ccccc5)(O[C@@H]1[C@@H]3C=C(COC(=O)Cc1ccc(O)c(OC)c1)C[C@]1(O)C(=O)C(C)=C[C@@H]41)O2
inactive: Potency [1] | Potency [2] | Potency [3] | Potency [4]

Cc1cc2c(c(C)c1CCO)C(=O)[C@H](C)C2
inactive: Potency [1] | Potency [2] | Potency [3] | Potency [4]

O=C(Oc1ccccc1)c1ccccc1C(=O)Oc1ccccc1
inactive: Potency [1] | Potency [2] | Potency [3] | Potency [4]

CC(C)(O[C@@H]1O[C@H](CO)[C@@H](O)[C@H](O)[C@H]1O)[C@@H]1CC=C(C(=O)O)CC1
inactive: Potency [1] | Potency [2] | Potency [3] | Potency [4]

CC(C)=CCCC(C)CC(=O)O (stereo unspecified)
inactive: Potency [1] | Potency [2] | Potency [3] | Potency [4]

O[C@@H]1CCN2Cc3ccccc3N=C12
inactive: Potency [1] | Potency [2] | Potency [3] | Potency [4]

COc1ccc(C(=O)/C=C/c2ccc(O)cc2)c(O)c1C/C=C(\C)CCC=C(C)C
inactive: Potency [1] | Potency [2] | Potency [3] | Potency [4]

CON=C(C(=O)N[C@@H]1C(=O)N2C(C(=O)OCOC(=O)C(C)(C)C)=C(C=Cc3scnc3C)CS[C@H]12)c1csc(N)n1
inactive: Potency [1] | Potency [2] | Potency [3] | Potency [4]

O=C1Nc2ccccc2C(=O)N2CCC[C@@H]12
inactive: Potency [1] | Potency [2] | Potency [3] | Potency [4]

CCc1cc(C(C)=NOCc2ccc(C3CCCCC3)c(C(F)(F)F)c2)ccc1CN1CC(C(=O)O)C1
inactive: Potency [1] | Potency [2] | Potency [3] | Potency [4]

CC1=CC23C(=O)C(C=C(CO)[C@@H](O)[C@]2(O)[C@H]1O)[C@H]1[C@@H](C[C@H]3C)C1(C)C (stereo partly specified)
inactive: Potency [1] | Potency [2] | Potency [3] | Potency [4]

C=C1[C@H]2O[C@H]2[C@@H](OC(C)=O)[C@@]2(C)[C@@H](OC(C)=O)C[C@@H](OC(C)=O)[C@@](C)(O)[C@@H]2[C@@H](OC(C)=O)[C@@]2(O)[C@@H](C)C(=O)O[C@H]2[C@H]1Cl
inactive: Potency [1] | Potency [2] | Potency [3] | Potency [4]

ON=Cc1ccnc2ccccc12
inactive: Potency [1] | Potency [2] | Potency [3] | Potency [4]

O=C1c2c(O)cc(O)cc2O[C@@]12c1c(cc(O)c3c1O[C@H](c1ccc(O)cc1)[C@@H](O)C3)O[C@@H]2c1ccc(O)cc1
inactive: Potency [1] | Potency [2] | Potency [3] | Potency [4]

O=c1[nH]c(=O)c2ncn(C3OC(CO)C(O)C3O)c2[nH]1 (stereo unspecified)
inactive: Potency [1] | Potency [2] | Potency [3] | Potency [4]

C/C=C1\NC(=O)[C@H](C)NC(=O)[C@@H](NC(=O)[C@H](Cc2ccc(O)cc2)NC(=O)[C@@H](NC(=O)/C(C)=C/C)C(C)C)[C@@H](C)OC(=O)[C@H](CC(C)C)NC(=O)[C@@H](CCC(=O)O)NC1=O
inactive: Potency [1] | Potency [2] | Potency [3] | Potency [4]

Cn1c(=O)c2[nH]c(=O)[nH]c2n(C)c1=O
inactive: Potency [1] | Potency [2] | Potency [3] | Potency [4]

CC(C)CNC(=O)/C=C/C=C/CCCCCC/C=C/c1ccc2c(c1)OCO2
inactive: Potency [1] | Potency [2] | Potency [3] | Potency [4]

CC1C(=O)OC2CCN3CC=C(COC(=O)C(C)(O)C1(C)O)C23 (stereo unspecified)
inactive: Potency [1] | Potency [2] | Potency [3] | Potency [4]
